Screening results deposited in PubChem BioAssay by National Center for Advancing Translational Sciences (NCATS).
An excerpt weighted towards active compounds, which were near 5.5% of everything screened.
BCR signal inh – blocks chronic active B-cell receptor signaling | ABC-DLBCL IkBa-CBG/CBR reporter, luminescence ratio, 4 h | Potency, µM (highest dose often 46.1 µM), most hits filed as inhibitors | 340,000 compounds, 0.05% hits; active = well fitted inhibition curve with a large enough effect in the signal ratio, with a control signal flat, not every such curve was filed as active; inconclusive = small, poorly fitted or top-dose-only effect, or effect the other way, or a change in a side signal; the % refers to the signal ratio
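Doxycycline induced both beetle luciferases in TMD8 lymphoma cells; IKK-driven degradation limits the IkappaBalpha-fused green signal, while red luminescence normalises for cell number and nonspecific effects. Compounds tested up to 46 uM, 4 hrs.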
Mito fusion act – inhibitors of mitochondrial division or activators of mitochondrial fusion; AID 485298; Potency, µM (top dose mostly 46.1 µM), actives largely listed as activators; S. cerevisiae fusion-defective mutant growth rescue, CellTiterGlo 48 h; 320,000 compounds, 0.23% hits; note: nearly all actives have a fitted effect of over 45% in size
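Read-out: ATP-based luminescence (CellTiterGlo, 10 min ambient) reporting growth of fusion-defective ts yeast after 48 hours at 37C on glycerol/ethanol YPEG medium in the presence of compound.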
uPA surface inh – inhibitors of cell surface uPA generation; 330,000 compounds, 0.31% hits; Potency, µM (series often up to 38.3 µM), most hits filed as inhibitors; cell surface uPA generation assay, qHTS; active = well fitted inhibition curve with a large enough effect; inconclusive = small, poorly fitted or top-dose-only effect; inactive = no such curve, though single readings can be large or run the other way; tested in mouse RAW 264.7 cells; note: nearly all actives have a fitted effect of over 55% in size
VP16 counter – inhibits Gal4-VP16 luciferase reporter, ROR gamma counter-screen. AID 2546. 310,000 compounds, 3.5% hits. Drosophila S2 Gal4-VP16 UAS-luciferase, luminescence, 20 h. Potency, µM (highest dose often 53.6 µM), actives largely listed as inhibitors;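 note: Gal4-VP16 expression switched on by copper sulfate through the metallothionein promoter; nearly all actives have a fitted effect of over 50% in size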
a7 integrin act – integrin-mediated muscular dystrophy alleviation activation; alpha7betagal myoblasts, beta-gal FDG fluorescence, 48 h; Potency, µM (series often up to 38.3 µM), most hits filed as activators; 350,000 compounds, 0.064% hits; note: nearly all actives have a fitted effect of over 60% in size
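alpha7betagal+/- myoblasts (passage 13, 250/well) treated 48 h at 37C with compounds at 1:260 dilution of DMSO stock. Lysed, then beta-galactosidase activity read as FDG fluorescence (ex 480/em 540) after 30 min, with pre-read for autofluorescence.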
RORg inh – blocks mouse ROR gamma transcriptional activity | P51450 | Drosophila S2 Gal4-RORgamma UAS-luciferase reporter, 20 h | Potency, µM (titrated, usually from 53.6 µM), most hits filed as inhibitors | 310,000 compounds, 5.4% hits; note: nearly all actives have a fitted effect of over 60% in size
Target sequence (P51450 whole entry, looked up, the tested form may be a part): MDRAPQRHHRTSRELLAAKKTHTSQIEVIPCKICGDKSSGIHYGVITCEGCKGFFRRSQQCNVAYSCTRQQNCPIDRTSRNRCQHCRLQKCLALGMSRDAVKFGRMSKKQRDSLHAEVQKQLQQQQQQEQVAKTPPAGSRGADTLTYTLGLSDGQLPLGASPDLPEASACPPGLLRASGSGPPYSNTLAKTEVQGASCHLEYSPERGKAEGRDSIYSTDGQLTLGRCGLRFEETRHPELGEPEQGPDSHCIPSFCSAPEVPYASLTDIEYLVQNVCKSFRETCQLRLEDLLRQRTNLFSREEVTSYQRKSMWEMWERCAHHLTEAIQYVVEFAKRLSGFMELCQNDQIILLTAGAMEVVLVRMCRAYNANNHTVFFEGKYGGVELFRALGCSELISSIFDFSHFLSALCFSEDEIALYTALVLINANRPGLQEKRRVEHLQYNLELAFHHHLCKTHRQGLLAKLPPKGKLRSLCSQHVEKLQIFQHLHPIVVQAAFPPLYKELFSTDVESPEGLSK
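A Gal4/UAS one-hybrid system in insect cells: metallothionein-promoter Gal4–ROR gamma fusion plus Photinus luciferase reporter. Copper sulfate 700 uM final, 20 hr ambient incubation, luminescent detection after 10 min with reagent.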
Hits are given with their value; 0 = inactive; ? = inconclusive; - = no result given; [ ] = another dose, or the depositor's remark. Unless noted, calls come from the whole dose curve; as a rule, active = well fitted curve in the direction sought with a large enough effect; inconclusive = small, poorly fitted or top-dose-only effect, or another doubt; inactive = no such curve, though single readings can be large; an effect the other way counts as inactive or inconclusive.

SMILES | BCR signal inh | Mito fusion act | uPA surface inh | VP16 counter | a7 integrin act | RORg inh
O=C(NC1CC2CCCC(C1)N2C(=O)Nc1ccc(F)cc1)c1ccccc1 (centres undefined) | 0 | 0 | 0 | 0 | 0 | 0
CN1CCN(C(=O)CCCN2C(=O)/C(=C/c3cccc(Br)c3)SC2=S)CC1 | ? | 0 | 0 | 0 | 0 | ?
CC(C)CC(C)c1cc(N)nc2nc3ccccc3n12 (centres undefined) | ? | 0 | 0 | 0 | 0 | 15.8µM
S=C(c1ccc(N2CCCC2)c(Br)c1)N1CCCCC1 | 0 | 0 | 0 | 0 | 0 | 20µM
O=C(CSc1nc2ccccc2c(=O)n1CCCN1CCOCC1)Nc1cccc(S(=O)(=O)N2CCCCCC2)c1 | ? | 0 | 0 | 0 | 0 | ?
N#C/C(=C\c1coc2ccccc2c1=O)C(N)=S | ? | 0 | 0 | ? | 0 | 13µM
Cc1noc(C)c1COc1ccc(C(=O)NCC(c2c(F)cccc2Cl)N(C)C)cc1 (centres undefined) | 0 | 0 | 0 | - | 0 | -
CNC(CC(=O)c1ccc([N+](=O)[O-])cc1)C(Cl)(Cl)Cl (centres undefined) | 0 | 0 | 0 | 13µM | ? | ?
Cc1cc(C)n(-c2nc(NCCN(C)C)c3c4c(sc3n2)COC(C)(C)C4)n1 | ? | 0 | 0 | 0 | 0 | 16µM
Cc1ccc(C=NNC(=O)c2cc(-c3cccnc3)nc3ccccc23)o1 | 0 | - | 0 | - | 0 | -
Cc1ccc(/C=N/NC(=O)c2nnn(-c3nonc3N)c2CN(C)C)s1 | 0 | 0 | 0 | 0 | 0 | 0
COc1ccc(NC(=S)Nc2ccc(Oc3ccccc3)cc2)cc1 | 0 | 0 | 0 | 0 | 0 | 0
COc1ccc(C(=O)NNC(=O)CCn2nnc(-c3ccc(Cl)cc3)n2)cc1OC | ? | 0 | 0 | 0 | 0 | 0
Cc1ccc(NC(=O)CC2SC(=O)NC2=O)cc1 (centres undefined) | 0 | 0 | 0 | 4.5µM | 0 | 5µM
Cc1c(C(=O)N(Cc2cccc(Br)c2)C2CCS(=O)(=O)C2)oc2ccc(F)cc12 (centres undefined) | 0 | 0 | 0 | 0 | ? | 0
CCc1nnc(NC(=O)CN2CCN(Cc3cccc(Cl)c3)CC2)s1 | 0 | 0 | 0 | ? | 0 | 2.51µM
COc1ccc(OCc2n[nH]c(=S)n2-c2ccc(C)cc2)cc1 | ? | 0 | 0 | ? | 0 | 2.2µM
C/C(=N\NC(=S)NC(C)C)c1ccccc1 | ? | 0 | 0 | 3.5µM | 0 | 0.56µM
COc1ccc(CNC(=O)CN(C)Cc2ccc(C(C)(C)C)cc2)cc1 | 0 | 0 | 0 | 0 | 0 | 0
O=C(NCCc1c[nH]c2ccccc12)Nc1ccccc1 | ? | 0 | 0 | 0 | 0 | 0
O=C(N/N=C/c1c(O)ccc2ccccc12)c1ccc[n+](CCO)c1 | 0 | 0 | 0 | 0 | 0 | 0
Cc1ccc(O)c(N)c1 | 0 | 0 | 2.8µM | ? | - | ?
Cn1c(SCC(=O)Nc2ccccc2)nc2c([nH]c3ccccc32)c1=O | ? | 0 | 0 | 13µM | 0 | ?
CCc1ccc(C2=C/C(=C/c3cccnc3)C(=O)O2)cc1 | 0 | 0 | 0 | 0 | 0 | ?
O=S1(=O)N=C(N/N=C/c2ccccn2)c2ccccc21 | ? | 0 | 0 | ? | 0 | ?
SMILES | BCR signal inh | Mito fusion act | uPA surface inh | VP16 counter | a7 integrin act | RORg inh
COc1cc(NC(=S)Nc2ccc(Br)cc2Cl)c(OC)cc1Cl | 0 | 0 | 0 | ? | 0 | ?
O=S1(=O)C=C(Sc2nc3cc(Cl)ccc3o2)c2ccccc21 | 6.3µM | 0 | 0 | 2.5µM | 0 | 5.6µM
Cn1c(COc2ccccc2)nnc1SCCSc1nnc(COc2ccccc2)n1C | 0 | 0 | 0 | 0 | 0 | 0
COC(=O)[C@H](Cc1ccccc1)[C@@H](C)OS(N)(=O)=O | 0 | 0 | 0 | 0 | 0 | 0
CC1C/C(=N/N=C2/NC(=O)CS2)CC(C)(C)C1 (centres undefined) | 0 | 0 | 0 | 5.01µM | 0 | 2.24µM
Cn1c(N)c(C(C[N+](=O)[O-])c2ccccc2Cl)c(=O)n(C)c1=O (centres undefined) | - | - | 0 | - | 0 | -
CCc1cc(=O)oc2cc(C)cc(OC(C)C(=O)NCCCn3ccnc3)c12 (centres undefined) | 0 | 0 | 0 | 0 | 0 | 0
Cc1cc([N+](=O)[O-])c(C)cc1-c1ccc(/C=N/NC(=O)c2cccnc2)o1 | 0 | 0 | 0 | ? | 0 | 8.9µM
Cc1cc2ccccn2c1C(=O)c1ccncc1 | 0 | 0 | 0 | 0 | 0 | 0
S=C(S)O[C@@H]1C[C@@H]2C[C@H]1[C@@H]1CCC[C@H]21 | - | - | - | 1µM | - | 0.56µM
CCc1ccc(-n2cc(-c3ccc(F)cc3)[n+]3c2SCCC3)cc1 | 0 | 0 | 0 | ? | 0 | 0
COC(=O)CSC1=NS(=O)(=O)c2ccccc21 | ? | 0 | 0 | - | 0 | 0[0.365 µM]
NS(=O)(=O)c1ccc(NC2=CC(=O)C(=O)c3ccccc32)cc1 | ? | 0 | 0 | ? | 0 | 10µM
COc1ccc(-c2oc3cccnc3c2C#CC2(O)CCCCC2)cc1 | 0 | 0 | 0 | ? | 0 | 7.1µM
C/C(=N\Nc1ccc(F)cc1F)c1ccc(Br)s1 | ? | 0 | 0 | 0 | 0 | 0
S=C(NC1CCCC1)NC1CCCC1 | 0 | 0 | 0 | ? | 0 | 2.5µM
O=C1Nc2ccccc2N=C(c2ccccc2)c2ccccc21 | 0 | 0 | 0 | 0 | 0 | 0
CC1CN(S(=O)(=O)c2ccc(C(=O)Nc3nnc(-c4ccco4)o3)cc2)CC(C)O1 (centres undefined) | 0 | 0 | 0 | 3.2µM | 0 | 1µM
CC1CCCC(NC(=S)Nc2ccc(SC(F)F)cc2)C1C (centres undefined) | ? | 0 | 0 | 5µM | 0 | 0.5µM
CCCCCCC#CC1C=CC(OC(=O)OCC)C(COC(=O)OCC)O1 (centres undefined) | - | - | - | 0[10 µM] | - | ?
Cn1nnnc1NCc1ccccc1F | 0 | 0 | 0 | 0 | 0 | 0.63µM
O=C(CCN1C(=O)/C(=C\c2ccccc2)SC1=S)N1CCOCC1 | ? | 0 | 0 | 0 | 0 | 0
COc1cccc2sc(NNC(=O)C3COc4ccccc4O3)nc12 (centres undefined) | 0 | 0 | 0 | 0 | 0 | 3.5µM
CCOc1ccccc1NC(=O)Nn1cnnc1 | 0 | 0 | 0 | 0 | ? | 0
C=C(C)COc1ccc(-c2nc(N)ncc2-c2ccc(Br)cc2)c(O)c1 | ? | 0 | 0 | 0 | 0 | 0
SMILES | BCR signal inh | Mito fusion act | uPA surface inh | VP16 counter | a7 integrin act | RORg inh
Cc1cc(=O)oc2cc(NC(=O)C(C)Oc3cccc(Cl)c3)ccc12 (centres undefined) | ? | 0 | 0 | - | 0 | -
COc1ccc(-n2nnc3c(SCC(=O)Nc4ccc5c(c4)OCCO5)ncnc32)cc1 | 0 | 0 | - | ? | - | 7.94µM
FC(F)(F)c1nc(-c2cccs2)ncc1-c1nnnn1-c1ccc(Cl)cc1 | 0 | 0 | 0 | 0 | 0 | 0
O=C1[C@H]2CCn3c(=O)n(-c4ccccc4)c(=O)n3[C@H]2[C@H](O)[C@H]2O[C@@H]12 | - | - | - | 0[10 µM] | - | 0[10 µM]
Oc1ccc(/C=N/NC(=S)NCC2CCCO2)cc1 (centres undefined) | 0 | 0 | 0 | 0 | 0 | ?
COc1ccc(N2CCN(C(c3nnnn3C3CCCC3)C(C)C)CC2)cc1 (centres undefined) | ? | 12.6µM | 0 | 0 | 0 | 0
